The nature of assay [1]: qHTS Assay for Identifying Gametocytocidal Compounds (AID 743244).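 Note: % is set by controls: 0 for no effect and ±100 for the full control effect; actives lower the fluorescent signal which means gametocytes are killed.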 The following applies: P. falciparum 3D7 stage III-V gametocytes, alamarBlue, 72 h; max response: stronger effect = lower value. The method in brief:
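P. falciparum 3D7 stage III–V gametocytes (20,000 cells/well) were exposed to compounds for 72 h at 37 °C, 5% CO2. AlamarBlue was then added for 24 h; decreased resorufin fluorescence (Ex 525/Em 598 nm) indicated loss of viability.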
On the technique in general: Quantitative high-throughput screening tests each substance at several concentrations.

A short description of assay [2]: qHTS assay to identify small molecule inhibitors of chordoma cells - UCH-1 (AID 1259355). Note: % is set by controls: 0 for no effect and ±100 for the full control effect; nearly all actives have a fitted effect of over 55% in size. The essentials:
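Cells (800/well) were seeded and left overnight at 37 C, 5% CO2, then treated with drugs at 15 concentrations plus a combination mix of auranofin, camptothecin, doxorubicin, rubitecan and topotecan. Viability after 48hr was read by CellTiter-Glo luminescence.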

A short description of assay [3]: P-glycoprotein substrates identified in KB-8-5-11 adenocarcinoma cell line, qHTS therapeutic library screen (AID 1346987). Note: % is set by controls: 0 for no effect and ±100 for the full control effect; nearly all actives have a fitted effect of over 65% in size. The following applies: outcome: dose series up to 44.5 µM unless noted. The essentials:
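KB-8-5-11, a colchicine-selected P-gp-overexpressing KB-3-1 subline, was grown without colchicine for the assay. Cells were seeded at 500 cells/well, dosed in concentration-response and incubated 72 h at 37 degree C, 5% CO2. Viability was read by CellTiter-Glo luminescence.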

The nature of assay [4]: qHTS assay for cell viability of HEK293 cells (AID 743288). Note: % is set by controls: 0 for no effect and ±100 for the full control effect; nearly all actives have a fitted effect of over 50% in size. The conditions noted are these: ATP luminescence (CellTiter-Glo), 18 h; max response: stronger effect = lower value. The essentials:
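Parental HEK293 cells were seeded at 2,000 cells/well, rested at least 5 h at 37 C, then exposed to compounds in DMSO for 18 h at 37 C. Viability was read as ATP-dependent luciferase luminescence after 30 min at room temperature.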

Assay [5] is described as follows: qHTS assay for cell viability of the p53RE-bla HCT-116 cell line (AID 743292). Note: % is set by controls: 0 for no effect and ±100 for the full control effect; nearly all actives have a fitted effect of over 55% in size. The method in brief:
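Viability of compound-treated p53RE-bla HCT-116 cells is taken from ATP-dependent luciferase luminescence. Treatment lasts 16 h at 37 C after a 5 h settling period; detection follows 30 min at room temperature.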

Assay [6] is described as follows: qHTS profiling of the MIPE4 collection as inhibitors of Plasmodium falciparum (3D7) proliferation (AID 743344; call rule not given here;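 note: scaled between DMSO vehicle wells and 0.29 µM artemisinin as full inhibition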). The conditions noted are these: P. falciparum 3D7 in erythrocytes, SYBR Green DNA fluorescence, 72 h; at 28.5 µM (top of the series). The essentials: (§1)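 Erythrocytes infected with P. falciparum (0.3% parasitemia, 2.5% hematocrit) incubated with compounds 72 h at 37 C, 5% CO2. Lysis with saponin/Triton buffer containing SYBR Green I, overnight at room temperature in the dark; DNA fluorescence (485/535 nm) normalised to 0.29 uM artemisinin and DMSO.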

The nature of assay [7]: qHTS profiling of the MIPE4 collection as inhibitors of Plasmodium falciparum (DD2) proliferation (AID 743345; call rule not given here). The conditions noted are these: P. falciparum Dd2 in erythrocytes, SYBR Green DNA, 72 h; at 28.5 µM (top of the series). The method in brief:
as §1

Assay [8] is described as follows: qHTS profiling of the MIPE4 collection as inhibitors of Plasmodium falciparum (DD2) proliferation (Rep 2) (AID 743346; call rule not given here). The following applies: P. falciparum Dd2 in erythrocytes, SYBR Green DNA, 72 h; at 28.5 µM (top of the series). The essentials:
as §1

Assay [9] can be described thus: qHTS profiling of the MIPE4 collection as inhibitors of Plasmodium falciparum (HB3) proliferation (AID 743347; call rule not given here;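 note: plate controls were DMSO vehicle wells for no effect and artemisinin wells for full effect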). The conditions noted are these: P. falciparum HB3 in erythrocytes, SYBR Green DNA, 72 h; at 28.5 µM (top of the series). The essentials: as §1
The nature of assay [10]: qHTS assay to identify small molecule inhibitors of chordoma cells - UCH-2 (AID 1259356). Note: % is set by controls: 0 for no effect and ±100 for the full control effect.

Values joined by “and” are separate entries in the source; they are usually repeats but may differ in a detail not shown here. Equal entries are not always repeated. Inconclusive results are not listed. Active and inactive are the calls of the source. Unless noted, calls come from the whole dose curve; as a rule, active = well fitted curve in the direction sought with a large enough effect; inconclusive = small, poorly fitted or top-dose-only effect, or another doubt; inactive = no such curve, though single readings can be large; an effect the other way counts as inactive or inconclusive.

Regarding `CCCCCCCCCCCCCCCC(=O)OC[C@@H](O)[C@H]1OC[C@H](O)[C@H]1O`, the max response in [1] is -10.2% (inactive). The Potency entry in assay [2] and in [3] was “inactive” throughout.
For `CCc1ccc(S(=O)(=O)O)cc1`, in assay [1], the max response was -6.98% (inactive). For the same molecule, the Potency result in assay [2] and in assay [3] was “inactive” each time.
Turning to `CCN(CC)CCOC[C@H]1O[C@@H](O)[C@H](OCCN(CC)CC)[C@@H](O)[C@@H]1O`, the Potency entry in [2] and in assay [3] was “inactive” in each case.
Turning to `CC1(O)CCC(C(C)(C)O)CC1` (stereo not drawn), the max response in assay [1] was 5.51% (inactive). For the same molecule, the Potency entry in assay [2] was “inactive”.
On to `CO[C@@H]1[C@H](OC(=O)/C=C/C=C/C=C/C=C/C(=O)O)CC[C@]2(CO2)[C@H]1[C@@]1(C)O[C@@H]1CC=C(C)C`, for which the max response was -5.74% (inactive) in assay [1] and -10.5% (inactive) in assay [4]. Also, the call in assay [5] was inactive. Moreover, the Potency result in assay [2] and in assay [3] was “inactive” in each case.
As for `O=C(O)[C@H]1CN(C/C=C/P(=O)(O)O)CCN1`, the max response in assay [1] is 12.3% (inactive). The Potency entry in [2] and in assay [3] was “inactive” in each case.
For `CCN(CC)CCOC(=O)c1cccnc1`, the max response in assay [1] was 6.67% (inactive). The Potency entry in [2] and in [3] was “inactive” throughout.
As for `CC(O)[C@@H]1NC(=O)[C@H](Cc2ccccc2)NC(=O)[C@H](C(C)O)NC(=O)[C@H](CCCCN)NC(=O)[C@H](Cc2c[nH]c3ccccc23)NC(=O)[C@H](Cc2ccccc2)NC(=O)[C@H](Cc2ccccc2)NC(=O)[C@H](CC(N)=O)NC(=O)[C@H](CCCCN)NC(=O)[C@@H](NC(=O)CNC(=O)[C@H](C)N)CSSC[C@@H](C(=O)O)NC(=O)[C@H](CO)NC1=O` (stereo partly drawn), the max response in assay [1] is 1.43% (inactive). The Potency result in assay [2] and in assay [3] was “inactive” each time.
Regarding `CCN(CC)CCOc1ccc2nc(N(C)C)sc2c1`, the max response in assay [1] was -4.7% (inactive). For the same molecule, the Potency result in assay [2] is “inactive”.
Consider `COC1=C(OC)C(=O)C(C/C=C(\C)CC/C=C(\C)CC/C=C(\C)CC/C=C(\C)CC/C=C(\C)CC/C=C(\C)CC/C=C(\C)CC/C=C(\C)CC/C=C(\C)CCC=C(C)C)=C(C)C1=O`, for which the max response in assay [1] was 1.6% (inactive) and -2.73% (inactive). Moreover, the Potency result in [2] and in assay [3] was “inactive” in each case.
`CN(C)C(=O)CCSC(SCCC(=O)O)c1cccc(/C=C/c2ccc3ccc(Cl)cc3n2)c1` (stereo not drawn): the Potency result in assay [2] and in assay [3] was “inactive” in each case.
For the molecule `CCCC(CCC)C(=O)OC1C[C@H]2CC[C@@H](C1)[N+]2(C)C` (stereo partly drawn), the Potency result in [2] and in assay [3] was “inactive” each time.
With `CC1C(=O)CC2C3(C)CCC2(C(C)C(=O)O)C(=O)C13` (stereo not drawn), in [1], the max response was -7.97% (inactive). Further, the Potency result in assay [2] and in [3] was “inactive” in each case.
Consider `NS(=O)(=O)c1cc2c(cc1Cl)NC(Cc1ccccc1)NS2(=O)=O` (stereo not drawn), for which the Potency result in [2] and in assay [3] was “inactive” throughout.
For `O=[n+]1ccn([O-])c2ccccc21`, the max response in [1] was -5.38% (inactive). In addition, the Potency entry in [2] and in assay [3] was “inactive” each time.
The molecule `CC(=O)[C@H]1CC[C@H]2[C@@H]3C=CC4=CC(=O)CC[C@@]4(C)[C@H]3CC[C@]12C` displayed a parasite growth, % of DMSO control in [6] of 84.6%. In assay [7], this molecule registered a parasite growth remaining, % of DMSO control (lower = more inhibition) of 96.9%. Further, the parasite growth, % of control (lower = inhibition) in assay [8] came to 165%. In assay [9], this molecule registered a growth, % of control of 95.1%. The Potency result in assay [2] and in [10] was “inactive” throughout.
In the case of `O=P(O)(O)CP(=O)(O)O`, the Potency result in assay [2] and in assay [3] was “inactive” each time.
Take `CNC(=O)[C@H](Cc1c[nH]c2ccccc12)NC(=O)[C@@H](CC(=O)NO)CC(C)C`: in [1], the max response is -3.58% (inactive). For the same molecule, the Potency entry in assay [2] and in assay [3] was “inactive” in each case.
Regarding `CC(C)(C)NCC(O)CSc1nc(-c2ccc(C(N)=O)s2)cs1` (stereo not drawn), in assay [10], the Potency result is “inactive”.
Turning to `CC(C)(COP(=O)(O)OP(=O)(O)OC[C@H]1O[C@@H](n2cnc3c(N)ncnc32)[C@H](O)[C@@H]1OP(=O)(O)O)C(O)C(=O)NCCC(=O)NCCS` (stereo partly drawn), in [1], the max response is -9.49% (inactive). Besides, the Potency entry in [2] and in assay [3] was “inactive” each time.
`C=C1CC[C@H](O)C/C1=C\C=C1/CCC[C@]2(C)[C@@H]([C@H](C)CCCC(C)C)CC[C@@H]12`: the max response in assay [1] is 7.84% (inactive). Besides, the Potency result in [2] and in assay [3] was “inactive” in each case.
With `Cc1cc2nc3c(=O)[nH]c(=O)nc-3n(C[C@H](O)[C@H](O)[C@H](O)COP(=O)(O)OP(=O)(O)OC[C@H]3O[C@@H](n4cnc5c(N)ncnc54)[C@H](O)[C@@H]3O)c2cc1C`, the max response in assay [1] is -3.17% (inactive). Besides, the Potency result in assay [2] and in assay [3] was “inactive” in each case.
For `CCC(O)c1ccccc1` (stereo not drawn), the max response in [1] is 11% (inactive). Besides, the Potency entry in assay [2] was “inactive”.
With `O=C(O)CCC/C=C\C[C@@H]1[C@@H](/C=C/[C@@H](O)COc2cccc(C(F)(F)F)c2)[C@H](O)C[C@@H]1O`, in assay [1], the max response was 7.42% (inactive). Moreover, the Potency result in [2] and in [3] was “inactive” in each case.
`C=C1CC[C@H](O)CC1=C/C=C1\CCC[C@]2(C)[C@@H]([C@H](C)CC[C@@H](O)C(C)(C)O)CC[C@@H]12`: the Potency entry in [10] is “inactive”.
In the case of `CCCCCc1ccc(C)cc1O`, in assay [1], the max response is 3.19% (inactive). Further, the Potency entry in assay [2] and in [3] was “inactive” in each case.
Consider `CC1CC(OC(=O)C(O)c2ccccc2)CC(C)(C)C1` (stereo not drawn), for which the max response in assay [1] is 25% (inactive). Moreover, the Potency result in assay [2] and in assay [3] was “inactive” each time.
Take `C[N+]1(C)[C@@H]2CC(OC(=O)C(O)(c3cccs3)c3cccs3)C[C@H]1[C@@H]1O[C@@H]12` (stereo partly drawn): the max response in assay [1] is 8.38% (inactive). For the same molecule, the Potency result in [2] and in [3] was “inactive” in each case.
In the case of `CNCC(O)c1ccc(OC(=O)C(C)(C)C)c(OC(=O)C(C)(C)C)c1` (stereo not drawn), the max response in assay [1] is -11.6% (inactive). In addition, the Potency entry in assay [2] is “inactive”.
Consider `FC(F)(F)C(F)(F)C(F)(F)C(F)(F)C(F)(F)C(F)(F)F`, for which, in assay [1], the max response was 13.2% (inactive). Also, the Potency entry in assay [2] and in [3] was “inactive” throughout.
As for `Cc1cccc(C)c1NC(=O)NC1=CCCN1C`, the max response in assay [1] was -1.59% (inactive). Moreover, the Potency entry in assay [2] and in assay [3] was “inactive” throughout.
For `O=P(O)(O)OP(=O)(O)O`, in assay [1], the max response is 2.77% (inactive). The Potency entry in [2] and in assay [3] was “inactive” each time.

The values are drawn from PubChem BioAssay (NCATS).
